This assay in a line: enhancers of NK cell killing of ovarian tumor cells, primary screen, imaging, OVCAR3, primary NK cells, calcein-AM imaging (AID 1508625).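 Note: compound given to NK cells 16 h before adding targets at 1.5 to 1 ratio.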 The conditions noted are these: OVCAR3 lysis by primary NK cells, at 5 µM; z-score: measured here: robust Z-score, single-point normalisation.

The values that follow come from PubChem BioAssay AID1508625 (Wald Lab, School of Medicine, Case Western Reserve …, 2021).

Take `CC12CN3CN(C1)CC(C)(C3)C2=NN`: the corrected activity, negative = more killing was -6.15% and the z-score is -2.42.
For `O=c1cccc2n1C[C@H]1C[C@@H]2CN(Cc2ccccc2F)C1` the same measures were -2.76% and -1.43.
Taken in the same sequence, the figures for `O=[N+]([O-])c1ccc(NCCc2ccccc2)c2ncccc12` were 1.61% and 0.498.
Taken in the same sequence, the figures for `O=[N+]([O-])c1ccccc1CNCCc1cccc(F)c1` were -3.35% and -1.06.
Turning to `O=c1c2ccccc2nc(-c2ccco2)n1-c1ccc(Cl)cc1`, the corrected activity, negative = more killing is -0.835% and the z-score is -0.329.
Taken in the same sequence, the figures for `COc1ccc(C2(CN)CCCC2)cc1OC` were -1.26% and -0.675.
For `O=S1(=O)CC2(N3CCOCC3)CCCCC21` (configuration not stated) the same measures were -5.53% and -1.76.
For `COc1ccccc1CC(C)NC1CCCc2c1[nH]c1ccc([N+](=O)[O-])cc21` (configuration not stated) the same measures were 2.84% and 1.24.
On to `COc1cccc(CCNCc2ccc(C)cc2C)c1`, for which the corrected activity, negative = more killing was -4.05% and the z-score was -1.29.
For `C=CCON=C(CCC)C1C(=O)CC(C)(C)C(C(=O)OC)C1=O` (configuration not stated) the same measures were -4.48% and -1.77.
Taken in the same sequence, the figures for `FC(F)(F)c1ccc(CNCCc2ccc3c(c2)OCO3)cc1` were -3.37% and -1.07.
For `CC(Cc1ccccc1F)NC1CCCc2c1[nH]c1ccc([N+](=O)[O-])cc21` (configuration not stated) the same measures were -1.36% and -0.594.
On to `CCOc1cccc(C(O)CNC)c1` (configuration not stated), for which the corrected activity, negative = more killing was 0.0567% and the z-score was 0.0176.
Regarding `Cc1cnc2cccc[n+]2c1C`, the corrected activity, negative = more killing was 0.645% and the z-score is 0.254.
Taken in the same sequence, the figures for `CCOP(=S)(OCC)SCC(=O)c1c(O)cc(C)oc1=O` were -2.68% and -1.01.
`CCCC12CN3CCN(CC(C3)C1O)C2` (configuration not stated): the corrected activity, negative = more killing is 0.145% and the z-score was 0.0449.
For `CCC(C)N1CCN(Cc2cccc(Cl)c2)CC1` (configuration not stated) the same measures were -0.307% and -0.137.
`CCCCCn1c(=O)c(C(=O)Nc2cccc(OC)c2)c(O)c2ccccc21`: the corrected activity, negative = more killing was -0.341% and the z-score is -0.108.
For `Cc1ccc(OCC(=O)N2CCN(C3CCCCC3)CC2)cc1` the same measures were -3.64% and -1.62.
For `CCOC(=O)CN1C(=O)NC2(CCN(C)CC2)C1=O`, the corrected activity, negative = more killing was -3.8% and the z-score is -1.02.
For `CCN(CC)CCCn1c(=S)[nH]c2cc(Cl)ccc2c1=O` the same measures were -4.51% and -1.2.
